Compound activity (PubChem)
NS3h inh CB – HCV NS3 helicase inhibitors, primary screen, biochemical, fluorescence polarization, ChemBridge library. Hepatitis C virus NS3 helicase. NS3h Cy5-dT15 DNA binding. inhibition, % at 100 µM. 16,000 compounds, 1.6% hits. AID 687043, 2013;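 active = inhibition above the average over every tested compound plus 3 SD, cut at about 40% in these data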
Cy5 interf NS3h – Cy5 fluorescence quenchers or enhancers, artefact control for HCV NS3 helicase inhibitor project, biochemical, ChemBridge library, Cy5 readout; Cy5-dT15 DNA with NS3h, fluorescence interference; actives lie on both sides; signal over control mean, under 1 quenches; fluorescence interference ratio at 100 µM; 16,000 compounds, 6% hits;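 active = compound fluorescence over control fluorescence at most 0.8, a quencher, or at least a set upper limit, an enhancer; inactive = ratio between 0.8 and the set upper limit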
An asterisk follows results filed as active. A selection: hits, their analogues and other compounds. The true share with any hit is near 7.6%.

COc1cc(NS(=O)(=O)c2ccc(NC(=O)c3cccc(C)c3)cc2)ncn1 was read as NS3h inh CB 6.8 and Cy5 interf NS3h 1.17.
Screening O=C(/C=C/c1ccccc1)Nc1ccccc1CO returned NS3h inh CB 4.0 and Cy5 interf NS3h 1.04.
For Cc1ccc(N(Cc2ccc(C(=O)NCCSc3ccc(Cl)cc3)cc2)S(C)(=O)=O)cc1C the results were NS3h inh CB 0.0 and Cy5 interf NS3h 0.934.
Screening COc1ccc(N2C(=O)/C(=C\c3ccccc3C)SC2=S)cc1 returned NS3h inh CB 10.0 and Cy5 interf NS3h 1.21*.
`O=[N+]([O-])c1ccc(-c2cc(-c3ccc(I)cc3)n[nH]2)cc1` gave NS3h inh CB 4.5 and Cy5 interf NS3h 1.2*.
For COc1ccc(C2=N/C(=C/c3ccc([N+](=O)[O-])cc3)C(=O)N2c2ccc(O)cc2)cc1 the results were NS3h inh CB 16.1 and Cy5 interf NS3h 0.791*.
`COC(=O)c1cccc(N2C(=O)c3ccc(Oc4ccc(NC(C)=O)cc4)cc3C2=O)c1` gave NS3h inh CB -25.3 and Cy5 interf NS3h 1.27*.
`CCOC(=O)C1=C(C)N=c2s/c(=C\c3cccc(O)c3)c(=O)n2C1c1cc(Br)c(OC)cc1OC` (stereo unspecified) gave NS3h inh CB 0.8 and Cy5 interf NS3h 0.951.
For CC(=O)NS(=O)(=O)c1ccc(NS(=O)(=O)c2ccc(C)cc2)cc1 the results were NS3h inh CB -0.6 and Cy5 interf NS3h 0.983.
`O=C(CCNc1ccccc1)c1ccc([N+](=O)[O-])cc1` gave NS3h inh CB 9.6 and Cy5 interf NS3h 1.05.
For O=C1/C(=C/c2ccccc2OCc2ccc([N+](=O)[O-])cc2)SC(=S)N1c1ccccc1 the results were NS3h inh CB 12.4 and Cy5 interf NS3h 0.749*.
`CCOC(=O)C1=C(C)NC(=O)N(C(C)=O)C1c1ccccc1F` (stereo unspecified) gave NS3h inh CB 7.7 and Cy5 interf NS3h 1.06.
Screening COc1cc(/C=N\NC(=O)CCc2cc(C(C)(C)C)c(O)c(C(C)(C)C)c2)cc(Br)c1O returned NS3h inh CB 8.8 and Cy5 interf NS3h 0.994.
`O=C1OC(c2ccccc2F)=N/C1=C\c1ccccc1[N+](=O)[O-]` gave NS3h inh CB 5.0 and Cy5 interf NS3h 0.994.
`O=c1ccc2ccc(OCc3ccccc3Cl)cc2o1` gave NS3h inh CB 11.5 and Cy5 interf NS3h 1.05.
COc1ccc(NC(=O)CN(CCc2ccccc2)S(=O)(=O)c2ccc(OC)cc2)cc1 was read as NS3h inh CB 25.4 and Cy5 interf NS3h 1.01.
CN(C)c1ccc(NC(=O)c2ccccc2F)cc1 was read as NS3h inh CB 7.7 and Cy5 interf NS3h 0.987.
CCN1C(=O)C(=Cc2ccc(-c3cccc(C(=O)O)c3)o2)C(=O)N(CC)C1=S was read as NS3h inh CB 53.5* and Cy5 interf NS3h 1.23*.
For CC(Oc1ccccc1)C(=O)Nc1cccc(C(=O)Nc2ccccc2Cl)c1 (stereo unspecified) the results were NS3h inh CB 28.4 and Cy5 interf NS3h 0.97.
CCOC(=O)C1=C(O)/C(=C/c2ccc(Cl)cc2)SC1=Nc1ccc(C)cc1 was read as NS3h inh CB -1.4 and Cy5 interf NS3h 0.814.
For O=C1N=c2ccccc2=C1c1sc(=S)n(-c2ccc(F)cc2)c1O the results were NS3h inh CB -5.2 and Cy5 interf NS3h 0.991.
Screening O=C(Nc1ccc2c(c1)C(=O)N(c1ccccc1)C2=O)c1ccc2c(c1)C(=O)N(c1ccccc1)C2=O returned NS3h inh CB -7.2 and Cy5 interf NS3h 1.02.
Screening C=CCN1C(=O)c2ccccc2C1(O)c1ccc(OC)cc1 (stereo unspecified) returned NS3h inh CB 8.7 and Cy5 interf NS3h 0.738*.
Screening COc1ccc(CNC(=O)c2cc3n(n2)C(C(F)(F)F)CC(c2ccc(Cl)c(Cl)c2)N3)cc1 (stereo unspecified) returned NS3h inh CB 18.7 and Cy5 interf NS3h 0.95.
For Cc1nc2cc(Nc3nnc(-c4ccc(Cl)cc4)c4ccccc34)ccc2n1C the results were NS3h inh CB 12.9 and Cy5 interf NS3h 0.672*.
Screening Cc1ccc(C)c(OCC(=O)N/N=C\C=N/NC(=O)COc2cc(C)ccc2C)c1 returned NS3h inh CB 4.0 and Cy5 interf NS3h 1.02.
Screening N#Cc1ccc2c(c1)nc1c3cccc4cccc(c(=O)n21)c43 returned NS3h inh CB -4.3 and Cy5 interf NS3h 0.65*.
For CCc1ccc(C(=O)CC2(O)C(=O)Nc3ccccc32)cc1 (stereo unspecified) the results were NS3h inh CB 0.3 and Cy5 interf NS3h 1.05.
For Cc1cccc(NC(=O)c2ccccc2C(F)(F)F)c1C the results were NS3h inh CB 9.7 and Cy5 interf NS3h 0.938.
Cc1c(NC(=O)c2cccc(I)c2)cccc1-c1nc2ccccc2o1 was read as NS3h inh CB 13.2 and Cy5 interf NS3h 0.855.
Screening COc1ccc(S(=O)(=O)N(CCc2ccccc2)CC(=O)Nc2ccc(Br)cc2)cc1OC returned NS3h inh CB 10.9 and Cy5 interf NS3h 1.03.
